Measured values from PubChem BioAssay AID449768 (Vanderbilt High Throughput Screening Facility, 2010).
About 1,400 (1.3%) of roughly 110,000 compounds were called active. Shown is part of a subset that was picked to be rich in actives. Unmarked numbers belong to inactive results.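 Rule for the calls: active = Z score or B-score, a plate-position-corrected score, falls beyond the plate's 99.7% confidence bounds, in either direction; inactive = both scores lie inside the 99.7% bounds.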

molecular target: Sodium-dependent dopamine transporter (Homo sapiens) (UniProt Q01959); assay: modulators of human DAT uptake with cocaine – cell-based, LLC-PK1 hDAT, [14C]-dopamine uptake, MLSMR, cocaine antagonist project, primary screen (AID 449768); conditions: LLC-PK1 hDAT cells, [14C]-dopamine uptake with cocaine IC80; at 10 µM; actives deviate in either direction;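 note: scored against the spread of the other compound wells on the same plate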
Sequence (Q01959 whole entry, looked up): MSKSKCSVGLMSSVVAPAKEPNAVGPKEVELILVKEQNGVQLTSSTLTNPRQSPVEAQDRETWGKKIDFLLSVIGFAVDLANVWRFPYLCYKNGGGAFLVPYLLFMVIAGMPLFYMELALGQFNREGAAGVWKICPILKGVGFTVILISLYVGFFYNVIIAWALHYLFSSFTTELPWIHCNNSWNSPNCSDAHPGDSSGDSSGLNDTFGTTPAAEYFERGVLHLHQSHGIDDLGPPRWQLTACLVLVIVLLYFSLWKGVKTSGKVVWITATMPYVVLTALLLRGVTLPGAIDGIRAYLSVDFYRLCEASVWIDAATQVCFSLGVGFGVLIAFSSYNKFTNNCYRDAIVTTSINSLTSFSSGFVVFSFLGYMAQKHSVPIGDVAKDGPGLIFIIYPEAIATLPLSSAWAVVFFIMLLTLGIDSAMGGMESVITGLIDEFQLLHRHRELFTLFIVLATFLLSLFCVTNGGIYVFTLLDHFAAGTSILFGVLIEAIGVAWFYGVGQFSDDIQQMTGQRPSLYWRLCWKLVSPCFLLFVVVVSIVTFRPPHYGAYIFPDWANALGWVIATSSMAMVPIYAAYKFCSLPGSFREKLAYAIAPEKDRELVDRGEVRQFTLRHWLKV

Question: How did the B-score turn out when `NC(=O)C1=C[C@@H](c2csc3ccccc23)C[C@@H](OCc2ccc(CO)cc2)O1` was run?
Answer: The B-score was 0.21.

Question: For `C#Cc1ccc([C@@H]2C=C(C(=O)O)O[C@H](OCCCCO)C2)cc1`, which B-score is on record?
Answer: The B-score was -0.622.

Question: With `CC1(C)OC(=O)N2CCc3ccccc3C21C` (centres undefined) as the compound, how does the B-score read?
Answer: Its B-score is -8.52 (active).

Question: For `Cc1ccc(-c2cc(=O)c3ccc(F)cc3[nH]2)cc1`, which B-score is on record?
Answer: The B-score was 0.343.

Question: With `COc1ccc(CCNC(=O)CCCCn2c(=O)[nH]c3ccccc3c2=O)cc1OC` as the compound, how does the B-score read?
Answer: The B-score was 0.579.

Question: `Cc1nc(C(=O)Nc2ccc(Cl)cc2)sc1C1(C)CC(c2ccccc2)=NO1` (centres undefined) was tested. Which B-score did it give?
Answer: Its B-score is 0.677.

Question: `CCOC(=O)c1sc(=S)n2c1[nH]c(=O)c1ccc(C(=O)OC)cc12` was tested. Which B-score did it give?
Answer: The B-score was 0.185.

Question: Which B-score does the source give for `COc1ccc(N2C(=O)C3CCCN3C2c2cccc(OC)c2)cc1` (centres undefined) here?
Answer: Its B-score is -2.41 (active).

Question: With `C=C1CCN([C@@H](Cc2ccccc2)C(=O)N2CCOCC2)S(=O)(=O)c2ccccc21` as the compound, how does the B-score read?
Answer: The B-score was -0.0232.

Question: For `C#CCCOC(=O)N1C2=NC(C(=O)OC)=C(C(=O)OC)[C@@H]3N(C)c4ccc(OC)cc4[C@]23C[C@H]1C(=O)OC`, which B-score is on record?
Answer: The B-score was -0.658.

Question: Which B-score does the source give for `Cn1ccnc1-c1nnn(-c2ccc(F)cc2)n1` here?
Answer: The B-score was -0.732.

Question: How did the B-score turn out when `COc1ccc(OCCCC(=O)Nc2nnc(C3CCCO3)s2)cc1` (centres undefined) was run?
Answer: The B-score was -0.0765.

Question: With `COCCN1C(=O)N[C@@H](c2ccccc2)C(C(=O)OC)=C1C` as the compound, how does the B-score read?
Answer: Its B-score is -0.275.

Question: How did the B-score turn out when `CC(C)C[C@H](CO)Nc1nc(N(C)c2cccc(Cl)c2)c2ncn(C(C)C)c2n1` was run?
Answer: Its B-score is 2.72 (active).

Question: `CCCCCC(=O)Nc1ccc2oc(-c3ccncc3)nc2c1` was tested. Which B-score did it give?
Answer: Its B-score is 1.15.

Question: `Cc1ccc(Cc2c(C)nc3nc(SCC(=O)NCCN4CCOCC4)nn3c2C)cc1` was tested. Which B-score did it give?
Answer: The B-score was 2.86 (active).

Question: For `O=C(Nc1ccc2oc(-c3ccc4ccccc4c3)nc2c1)c1cccs1`, which B-score is on record?
Answer: The B-score was -1.07.

Question: `CCc1nnc(SCc2cccc(F)c2)nc1CC` was tested. Which B-score did it give?
Answer: The B-score was -0.0254.

Question: For `CNC(=O)CN1C(=O)c2ccccc2S1(=O)=O`, which B-score is on record?
Answer: Its B-score is -0.143.

Question: Which B-score does the source give for `O=C(CCNS(=O)(=O)c1ccccc1C(F)(F)F)NCc1ccc2c(c1)OCO2` here?
Answer: Its B-score is -3.26 (active).

Question: Which B-score does the source give for `CCCC[C@@H]1CN=C(N)N1CCc1cccc(F)c1` here?
Answer: Its B-score is -0.00752.

Question: Which B-score does the source give for `COC(=O)COc1cccc2c(=O)n(CC(=O)NCCc3ccc(OC)c(OC)c3)ccc12` here?
Answer: Its B-score is -1.43.

Question: How did the B-score turn out when `COC(C[C@H](O)CC(=O)[C@@H](C)OCc1ccccc1)OC` was run?
Answer: The B-score was -0.99.

Question: How did the B-score turn out when `CCCCN1C(N)=NC[C@@H]1Cc1ccccc1` was run?
Answer: Its B-score is -0.466.
